According to PubChem BioAssay (EPA / NIEHS):
Records with an inconclusive call do not appear. A structure can be active in one record and inactive in another. Active and inactive are the calls of the source. Rule for the calls, unless noted: active = hit-call score of the fitted dose curve at least 0.9, where 1 is the maximum; inconclusive = response in the unintended direction; inactive = score below 0.9.

Columns and labels:
[1] = CPHEA_Stoker_NIS_Cytotoxicity: Cytotoxicity Assessment for CPHEA's Radioactive Iodide Uptake (RAIU) Assay for Sodium/Iodide Symporter (NIS) Inhibition, Stoker and Laws Labs (AID 2283897);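 for AC50: active means loss of ATP signal versus DMSO meaning cytotoxicity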
Summary of the method: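 ATP luminescence (Cell Titer Glo) measured viability, with loss of signal normalized to DMSO controls. Cells: hNIS-HEK293T-EPA, seeded 40 hours prior. Dosing: 0.001–100uM, 2 hours, room temperature, uptake buffer pH 7.4.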

[2] = target: frog Thyroid hormone Receptor alpha (TRa), thra-a (gene 397942) (UniProt P15204); test: ATG_frTRa_XSP2: Attagene TRANS-FACTORIAL Multi-Species (XSP2) HepG2 Assay for frog Thyroid hormone Receptor alpha (TRa) (AID 2283839)
Summary of the method: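 HepG2 transiently transfected with multiplexed GAL4-UAS reporters driven by frog TRa-Gal4 chimeras; 24 h chemical exposure. Reporter mRNA quantified by RT-PCR, FAM labelling, HpaI digestion and capillary electrophoresis; gain of signal versus DMSO.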

[3] = target: human Thyroid hormone Receptor beta (TRb), THRB (gene 7068) (UniProt P10828); test: ATG_hTRb_XSP2: Attagene TRANS-FACTORIAL Multi-Species (XSP2) HepG2 Assay for human Thyroid hormone Receptor beta (TRb) (AID 2283840);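 note: actives raise reporter mRNA so potency reflects agonist-like gain of signal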
Summary of the method: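 HepG2 transiently transfected with a multi-species panel including a human TRb–Gal4 chimera driving Gal4-UAS reporters; medium contained 3 nM 6-alpha-fluorotestosterone and 1.5 nM norgestrel. 24 h dosing; RT-PCR/capillary electrophoresis readout; positive-direction fit vs DMSO.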

[4] = test system: Sodium/Iodide Symporter (NIS), SLC5A5 (gene 6528); test: CPHEA_Stoker_NIS_Inhibition_RAIU: CPHEA's Radioactive Iodide Uptake (RAIU) Assay for Sodium/Iodide Symporter (NIS) Inhibition, Stoker and Laws Labs (AID 2283841)
Summary of the method: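 Iodide uptake through human NIS is measured in an engineered HEK293T line. Cells take up 125I (329pM final) for 2 hours at room temperature alongside chemicals at 0.001–100uM. Retained radioactivity is counted, and the signal is expressed against DMSO controls.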

[5] = CEETOX_H295R_11DCORT_noMTC: CeeTox H295R High-throughput Steroidogenesis Assay for 11-Deoxycortisol (11DCORT), maximum tolerated concentration (MTC) filtered results only (AID 2283911; active = hit-call score of the fitted dose curve at least 0.9, where 1 is the maximum; inactive = score below 0.9); conditions: actives raise or lower the signal
Summary of the method: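 H295R cells were prestimulated 48 h with 10 uM forskolin, then exposed 48 h to chemical (0.1% DMSO final). 11-Deoxycortisol in the medium was measured by MTBE extraction and HPLC-MS/MS, with bidirectional fitting versus DMSO and no MTC filtering of concentrations.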

[6] = CEETOX_H295R_OHPREG_noMTC: CeeTox H295R High-throughput Steroidogenesis Assay for OH-Pregnenolone (OHPREG), maximum tolerated concentration (MTC) filtered results only (AID 2283912; active = hit-call score of the fitted dose curve at least 0.9, where 1 is the maximum; inactive = score below 0.9); conditions: actives raise or lower the signal
Summary of the method: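 Steroidogenesis in H295R cells (OECD 456, modified): after 48 h forskolin priming and 48 h chemical treatment, secreted 17alpha-hydroxypregnenolone is measured by HPLC-MS/MS. Activity is fitted in both directions against DMSO; concentrations are not filtered by MTT-based MTC.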

[7] = CEETOX_H295R_OHPROG_noMTC: CeeTox H295R High-throughput Steroidogenesis Assay for OH-Progesterone (OHPROG), maximum tolerated concentration (MTC) filtered results only (AID 2283914; active = hit-call score of the fitted dose curve at least 0.9, where 1 is the maximum; inactive = score below 0.9); conditions: actives raise or lower the signal
Summary of the method: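 Forskolin 10 uM, 48 h prestim → test cmpd in DMSO (0.1% final), 48 h → medium MTBE extraction → LC-MS/MS quant of 17alpha-OH-progesterone. Bidirectional fit vs DMSO; no MTT-based MTC filtering.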

[8] = CEETOX_H295R_ANDR_noMTC: CeeTox H295R High-throughput Steroidogenesis Assay for Androstenedione (ANDR), maximum tolerated concentration (MTC) filtered results only (AID 2283915; active = hit-call score of the fitted dose curve at least 0.9, where 1 is the maximum; inactive = score below 0.9); conditions: actives raise or lower the signal
Summary of the method: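 H295R cells, passage 10 or below, prestimulated 48 h with 10 uM forskolin, then exposed 48 h to chemical in 0.1% DMSO. Medium androstenedione extracted with MTBE, quantified by HPLC-MS/MS; concentrations not MTC-filtered; bidirectional fit versus DMSO.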

[9] = CEETOX_H295R_CORTISOL_noMTC: CeeTox H295R High-throughput Steroidogenesis Assay for Cortisol, maximum tolerated concentration (MTC) filtered results only (AID 2283916; active = hit-call score of the fitted dose curve at least 0.9, where 1 is the maximum; inactive = score below 0.9); conditions: actives raise or lower the signal
Summary of the method: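 Cortisol secretion measured by LC-MS/MS after 48 h chemical treatment (final 0.1% DMSO) of forskolin-primed (10 uM, 48 h) H295R cells; gain or loss fitted relative to DMSO, without maximum-tolerated-concentration filtering.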

[10] = CEETOX_H295R_CORTIC_noMTC: CeeTox H295R High-throughput Steroidogenesis Assay for Corticosterone (CORTIC), maximum tolerated concentration (MTC) filtered results only (AID 2283917; active = hit-call score of the fitted dose curve at least 0.9, where 1 is the maximum; inactive = score below 0.9); conditions: actives raise or lower the signal
Summary of the method: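 Following OECD 456 with minor changes, H295R cultures received 10 uM forskolin for 48 h, then test chemical at 0.1% DMSO for 48 h. Media steroids were extracted and measured by LC-MS/MS.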

[11] = CEETOX_H295R_DOC_noMTC: CeeTox H295R High-throughput Steroidogenesis Assay for DOC, maximum tolerated concentration (MTC) filtered results only (AID 2283918; active = hit-call score of the fitted dose curve at least 0.9, where 1 is the maximum; inactive = score below 0.9); conditions: actives raise or lower the signal
Summary of the method: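 11-Deoxycorticosterone secreted by human adrenal H295R cells quantified by HPLC-MS/MS after 48 h chemical exposure (0.1% DMSO), following 48 h 10 uM forskolin prestimulation. Concentrations not filtered by MTT-derived MTC; bidirectional fitting.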

[12] = CEETOX_H295R_ESTRADIOL_noMTC: CeeTox H295R High-throughput Steroidogenesis Assay for Estradiol, maximum tolerated concentration (MTC) filtered results only (AID 2283919; active = hit-call score of the fitted dose curve at least 0.9, where 1 is the maximum; inactive = score below 0.9); conditions: actives raise or lower the signal
Summary of the method: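 H295R human adrenal cells pre-stimulated 48 h with 10 uM forskolin, then exposed 48 h to chemical (0.1% DMSO final). Estradiol in medium measured by HPLC-MS/MS after MTBE extraction and dansyl derivatization; bidirectional fit versus DMSO, concentrations not MTT-filtered.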

[13] = CEETOX_H295R_PROG_noMTC: CeeTox H295R High-throughput Steroidogenesis Assay for Progesterone (PROG), maximum tolerated concentration (MTC) filtered results only (AID 2283920; active = hit-call score of the fitted dose curve at least 0.9, where 1 is the maximum; inactive = score below 0.9); conditions: actives raise or lower the signal
Summary of the method: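 H295R cells; forskolin 10 uM x 48 h prestim; test cpd 48 h, 0.1% DMSO final; media progesterone via LC-MS/MS; bidirectional fit vs DMSO; no MTT-based MTC filter applied.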

[14] = CEETOX_H295R_ESTRONE_noMTC: CeeTox H295R High-throughput Steroidogenesis Assay for Estrone, maximum tolerated concentration (MTC) filtered results only (AID 2283921; active = hit-call score of the fitted dose curve at least 0.9, where 1 is the maximum; inactive = score below 0.9); conditions: actives raise or lower the signal
Summary of the method: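 H295R cells prestimulated 48 h with 10 uM forskolin, then exposed 48 h to chemical in 0.1% DMSO; medium estrone measured by HPLC-MS/MS after MTBE extraction and dansyl derivatization, fitted bidirectionally versus DMSO without MTT-based MTC filtering.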

[15] = CEETOX_H295R_TESTO_noMTC: CeeTox H295R High-throughput Steroidogenesis Assay for Testosterone (TESTO), maximum tolerated concentration (MTC) filtered results only (AID 2283924; active = hit-call score of the fitted dose curve at least 0.9, where 1 is the maximum; inactive = score below 0.9); conditions: actives raise or lower the signal
Summary of the method: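 H295R cells prestimulated 48 h with 10 uM forskolin, then exposed 48 h to chemicals in 0.1% DMSO final. Testosterone in medium quantified by MTBE extraction and HPLC-MS/MS; bidirectional fit versus DMSO, concentrations […] filtered by MTT-based maximum tolerated concentration.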

PGR (gene 5241) = PGR (gene 5241) (UniProt P06401); test: TOX21_PR_BLA_Followup_Antagonist_ratio: Tox21 HEK293 Progesterone Receptor (PR) Antagonism Beta-lactamase Follow-Up Assay, Ratio (AID 2283934);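 note: PR-UAS-bla HEK293T cells stimulated with 1 nM R5020 agonist for 16 hr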
Summary of the method: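 Antagonist mode used 1 nM R5020 (final) as agonist on a beta-lactamase reporter line in HEK293T cells. Activity was taken from the substrate cleavage ratio after 16 hr exposure.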

[16] = TOX21_PR_BLA_Followup_Agonist_viability: Viability Assessment in the Tox21 HEK293 Progesterone Receptor (PR) Agonism Beta-lactamase Follow-Up Assay (AID 2283935);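 note: cells exposed to compound for 16 hr at 37 °C; signal loss means lower viability so actives are cytotoxic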
Summary of the method: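 Multiplexed viability counter-screen: ATP-coupled luciferase signal measured after 30 min at room temperature, following 16 hr compound treatment of PR-UAS-bla HEK293T cells grown in charcoal-stripped serum.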

[17] = TOX21_PR_BLA_Followup_Antagonist_viability: Viability Assessment in the Tox21 HEK293 Progesterone Receptor (PR) Antagonism Beta-lactamase Follow-Up Assay (AID 2283936);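 note: hits lower the luminescence signal meaning cytotoxicity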
Summary of the method: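 PR-UAS-bla HEK293T cells (3,000/well, 2% charcoal-stripped FBS) given compound plus R5020 agonist, 16 h at 37C. CellTiter-Glo added after bla read, 30 min at room temperature; luminescence loss indicates cytotoxicity.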

Measured: AC50

Chain of frog Thyroid hormone Receptor alpha (TRa), thra-a (gene 397942) (P15204 whole entry, looked up, the tested form may be a part): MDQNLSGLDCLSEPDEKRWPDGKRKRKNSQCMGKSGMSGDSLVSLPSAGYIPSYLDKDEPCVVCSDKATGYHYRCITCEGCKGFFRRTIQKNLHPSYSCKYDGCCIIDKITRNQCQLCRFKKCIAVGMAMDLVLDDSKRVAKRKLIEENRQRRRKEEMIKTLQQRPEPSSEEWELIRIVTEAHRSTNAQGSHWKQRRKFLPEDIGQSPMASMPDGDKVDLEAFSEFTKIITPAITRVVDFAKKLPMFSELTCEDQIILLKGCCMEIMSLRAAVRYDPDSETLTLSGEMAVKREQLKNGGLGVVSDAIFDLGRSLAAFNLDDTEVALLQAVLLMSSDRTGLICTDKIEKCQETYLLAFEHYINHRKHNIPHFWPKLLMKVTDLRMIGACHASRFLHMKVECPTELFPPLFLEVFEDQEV
Chain of human Thyroid hormone Receptor beta (TRb), THRB (gene 7068) (P10828 whole entry, looked up, the tested form may be a part): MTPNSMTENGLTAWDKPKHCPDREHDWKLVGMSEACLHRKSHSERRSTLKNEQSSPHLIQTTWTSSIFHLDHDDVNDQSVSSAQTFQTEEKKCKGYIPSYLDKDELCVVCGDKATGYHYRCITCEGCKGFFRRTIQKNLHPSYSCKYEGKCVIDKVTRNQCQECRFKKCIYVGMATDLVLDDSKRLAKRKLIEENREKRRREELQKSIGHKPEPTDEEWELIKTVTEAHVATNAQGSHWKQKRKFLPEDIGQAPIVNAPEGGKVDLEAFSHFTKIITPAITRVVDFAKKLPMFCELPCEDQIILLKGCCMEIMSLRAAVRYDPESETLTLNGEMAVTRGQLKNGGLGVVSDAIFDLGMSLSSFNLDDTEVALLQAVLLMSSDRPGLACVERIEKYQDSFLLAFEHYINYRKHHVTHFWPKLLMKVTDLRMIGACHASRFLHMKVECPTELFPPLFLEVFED
Chain of PGR (gene 5241) (P06401 whole entry, looked up): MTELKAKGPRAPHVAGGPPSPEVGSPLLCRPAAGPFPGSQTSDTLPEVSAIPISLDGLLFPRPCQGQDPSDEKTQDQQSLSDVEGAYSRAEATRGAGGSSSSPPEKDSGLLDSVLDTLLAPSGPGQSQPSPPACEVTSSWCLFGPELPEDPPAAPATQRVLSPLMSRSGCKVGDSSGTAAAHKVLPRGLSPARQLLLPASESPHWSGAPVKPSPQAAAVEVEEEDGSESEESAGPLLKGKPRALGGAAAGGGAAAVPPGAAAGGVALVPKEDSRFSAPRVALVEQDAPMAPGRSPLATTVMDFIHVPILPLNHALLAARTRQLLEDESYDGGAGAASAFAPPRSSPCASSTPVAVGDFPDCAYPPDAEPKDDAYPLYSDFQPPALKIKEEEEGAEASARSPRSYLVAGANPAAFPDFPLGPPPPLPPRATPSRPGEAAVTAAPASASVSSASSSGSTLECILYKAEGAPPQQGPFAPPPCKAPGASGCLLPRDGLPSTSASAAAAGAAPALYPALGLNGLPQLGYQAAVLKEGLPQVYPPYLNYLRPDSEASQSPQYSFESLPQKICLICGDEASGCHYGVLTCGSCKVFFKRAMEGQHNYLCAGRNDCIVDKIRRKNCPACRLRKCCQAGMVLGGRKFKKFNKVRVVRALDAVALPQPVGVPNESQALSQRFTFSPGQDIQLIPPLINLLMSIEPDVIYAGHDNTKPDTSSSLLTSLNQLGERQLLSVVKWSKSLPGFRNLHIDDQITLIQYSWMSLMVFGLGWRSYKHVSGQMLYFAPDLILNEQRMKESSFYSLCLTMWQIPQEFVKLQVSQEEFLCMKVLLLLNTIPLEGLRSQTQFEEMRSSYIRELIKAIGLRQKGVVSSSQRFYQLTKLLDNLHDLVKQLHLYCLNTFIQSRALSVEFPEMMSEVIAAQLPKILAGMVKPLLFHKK

CC(C)(C)c1cccc(C(C)(C)C)c1O
inactive: [1]

CN1CCN(c2ccccc2/C=C2\SCCN(c3ccc(Cl)c(Cl)c3)C2=O)CC1
inactive: [1]

CCC(C)(C)C1CCC(O)CC1 (stereo not given)
inactive: [2] | [3]

Cc1oc(-c2ccccc2)nc1CCOc1ccc(C[C@H](Nc2ccccc2C(=O)c2ccccc2)C(=O)O)cc1
inactive: [3]
active: [4] 42.5 µM | [1] 9.21 µM

CC[C@H](C)[C@@H](C(=O)O)n1sc2ccccc2c1=O
inactive: [4] | [1]

Cc1cc(CCN2CCN(c3nsc4ccccc34)CC2)cc2c1NC(=O)CC2(C)C
active: [1] 9.92 µM | [5] 11.2 µM | [7] 0.756 µM | [9] 10 µM | [10] 2.65 µM | [11] 7.31 µM | [12] 3.98 µM | [13] 0.584 µM | [14] 4.93 µM
inactive: [4] | [6] | [8] | [15]

C#C[C@]1(O)CC[C@H]2[C@@H]3CCC4=CC(=O)CC[C@@H]4[C@H]3CC[C@@]21C
inactive: [2] | [3]

CCc1ccc(CCOc2ccc(CC3SC(=O)NC3=O)cc2)nc1 (stereo not given)
inactive: [4] | [1]

CCCOC(=O)c1ccc(O)cc1
active: [3] 100 µM
inactive: [2] | [3]

c1ccc2c(c1)Cc1ccccc1-2
not listed: [2] | [3] | [8] | [15] | PGR (gene 5241) | [16] | [17]
inactive: all other assays above

O=C(O)c1ccccc1C(c1ccc(O)cc1)c1ccc(O)cc1
inactive: [4] | [1]

C[C@@H]1C[C@H]2[C@@H]3CCC4=CC(=O)C=C[C@]4(C)[C@@]3(F)[C@@H](O)C[C@]2(C)[C@@]1(O)C(=O)COP(=O)(O)O
inactive: PGR (gene 5241) | [16] | [17]
